The full list was thinned out, with hits kept by preference.
CD40 NFkB inh: CD40 pathway inhibition in BL2 cells; BL2 NF-kB luciferase reporter, CD40L-induced, 4 h; inhibition, % at 10 µM; hit rate 0.94% among 83,000; AID 1053188;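 active = mean inhibition of at least 50% with a set share of replicates also reaching that level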;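 also: 0% = neutral control wells and 100% = IKK inhibitor VII at 50 µM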
Numbers without * were called inactive; [ ] = another dose, or the depositor's remark.

SMILES | CD40 NFkB inh
CS(=O)(=O)c1ccc(C(=O)OCC(=O)NC(=O)C2COc3ccccc3O2)cc1[N+](=O)[O-] (centres undefined) | 95*
C[C@@H]1CN(C)C(=O)c2cc(N(C)C)ccc2O[C@@H]1CN(C)C(=O)OC(C)(C)C | -1
N#Cc1cccc(-c2ccc([C@@H]3[C@@H]4CN(S(=O)(=O)c5ccc(-c6ccccc6)cc5)C[C@H]3N4)cc2)c1 | 61*
C[n+]1c2n(c3ccccc31)N=C(c1ccccc1)CS2 | 15
CCC(=O)N1[C@H](CO)[C@@H](c2ccc(/C=C/c3ccccc3)cc2)C12CN(S(C)(=O)=O)C2 | 17[25 µM]
CO/N=C(\Cn1ncc(N2CCOCC2)c(Br)c1=O)c1ccc(Cl)cc1 | 25
CC(C)NC(=O)N1CC(=O)N2[C@@H](CO)[C@H](c3ccc(/C=C/c4ccccc4)cc3)[C@@H]2C1 | -1[25 µM]
O=C(Cc1ccccc1)N1CC[C@@H]2[C@@H](CO)Nc3ccc(C#Cc4cccc(F)c4)cc3[C@@H]21 | 2[25 µM]
O=C(N/N=C/c1ccc2c(c1)OCO2)c1ccc2c(c1)OCO2 | -62
C[C@@H]1CN([C@H](C)CO)C(=O)c2c(c3ccccc3n2C)-c2ccccc2CO[C@H]1CN(C)S(=O)(=O)c1ccc([N+](=O)[O-])cc1 | 37[25 µM]
COc1cccc(-c2ccc3n(c2=O)C[C@H]2[C@H](CO)[C@@H](C(=O)NC4CCC4)N(S(C)(=O)=O)[C@@H]32)c1 | -10[25 µM]
CO[C@@H](C(=O)N(C)C[C@H]1OCc2ccccc2-c2ccccc2C(=O)N([C@H](C)CO)C[C@@H]1C)c1ccccc1 | -13[25 µM]
O=C(Nc1cccc2ncccc12)c1cc2ccccc2o1 | -10
CCCC#Cc1ccc([C@@H]2[C@H](CO)N3C(=O)CN(C(=O)Nc4cccc(F)c4)C[C@@H]23)cc1 | 15[25 µM]
Cc1ccccc1S(=O)(=O)N1[C@@H](C#N)[C@H](c2ccc(C#CC3CCCC3)cc2)[C@@H]1CO | -5
O=C(c1cnccn1)N1CC(=O)N2[C@H](CO)[C@@H](c3ccc(C#CC4CCCC4)cc3)[C@@H]2C1 | -2
COc1cccc(S(=O)(=O)N(C)C[C@H]2OCc3ccccc3-c3c(n(C)c4ccccc34)C(=O)N([C@@H](C)CO)C[C@H]2C)c1 | 61*[25 µM]
COc1ccc(C#Cc2cccc(-c3nc(C(=O)Nc4ccc(-c5ccccc5)cc4)cc4c3[C@@H](CCO)N(S(=O)C(C)(C)C)C4)c2)cc1OC (some centres undefined) | -3[25 µM]
CN(CC(=O)Nc1ccccc1Cl)C(=O)COC(=O)c1ccc(S(=O)(=O)C(F)F)cc1 | 7
CC[n+]1c(/C=C2/C=C(C)CC(C)(C)C2)sc2ccc(OC)cc21 | 80*
O=C(N[C@H]1CC[C@@H](CC(=O)N2CCOCC2)O[C@H]1CO)c1cccc(F)c1 | 4[25 µM]
CS(=O)(=O)N1[C@@H]2CN(CC(F)(F)F)C[C@H]1C2c1ccc(Br)cc1 (some centres undefined) | 6
CSc1nnc(CNC(=O)C23CC4CC(CC(C4)C2)C3)n1Cc1ccccc1 | 8
O=C(Cn1ncc(Cl)c(Cl)c1=O)c1ccc2c(c1)OCCO2 | 98*
CC(C)(C)n1ncc2c(=O)n(CC(=O)OCc3ccccc3)cnc21 | 98*
SMILES | CD40 NFkB inh
Cc1cnc2c(N)cc(C)c(C)c2c1 | 90*
COc1ccc(C(=O)O/N=C2\C(=O)N(C)c3ccccc32)cc1 | 60*
COc1ccc(NC(=O)N(C)C[C@H]2OCc3ccccc3-c3ccccc3C(=O)N([C@@H](C)CO)C[C@H]2C)cc1 | -5
O=C(Nc1ccc2c(c1)[C@H]1C[C@H](CC(=O)N3CCCCC3)O[C@@H](CO)[C@H]1O2)NC1CCCC1 | -2
CC(=NNC(=S)N1CCN(C2CCCCCC2)CC1)c1ccccn1 | 51*
CCOC(=O)C1=C(COC(=O)c2ccccc2OC)NC(=O)NC1C (centres undefined) | -5
O=C(O)c1ccc([N+](=O)[O-])cc1 | 6
CC(C)(C)n1ncc2c(=O)n(CC(=O)NCc3ccc(F)cc3)cnc21 | 7
COC(=O)C12OCC34C(CC5C(C)=C(O)C(=O)CC5(C)C3C(O)C1O)OC(=O)C(OC(=O)C=C(C)C)C24 (centres undefined) | 103*
O=C1CC(c2ccco2)Sc2nc3ccccc3n21 (centres undefined) | -124
COc1ccc(N=C2NN=C(c3ccc4c(c3)OCCO4)CS2)cc1 | -11
COc1nnc(-c2ccc(C)c(S(=O)(=O)NCC3CCCO3)c2)c2ccccc12 (centres undefined) | 0
C/C=C/c1ccc([C@@H]2[C@H](CO)N(C(=O)NCCC)[C@H]2CNC(=O)C2CCC2)cc1 | 1
O=S(c1ccccc1O)S(=O)c1ccccc1O (centres undefined) | 82*
CN(C)C(=O)c1ccc(-c2ccccc2[C@@H]2[C@H](C#N)N(C(=O)C3CCCC3)[C@H]2CO)cc1 | -3
N#CCSc1nc2ccccc2o1 | 11
CC(C)NC(=O)N(C)C[C@@H]1Oc2c(NS(C)(=O)=O)cccc2C(=O)N(C)C[C@H]1C | 17
O=C1C[C@@H](c2ccccc2)C(=O)N[C@H](c2ccccc2)C/C=C\C[C@H](c2ccccc2)N1 | 5[25 µM]
O=C(C[C@H]1C[C@@H]2c3cc(NC(=O)Nc4ccccc4F)ccc3O[C@@H]2[C@H](CO)O1)NC1CCCC1 | 2
O=C(NC[C@H]1[C@H](c2ccccc2)[C@H](CO)N1Cc1ccccn1)C1CCCC1 | -6[25 µM]

Screening data (PubChem)
